Source: the supplement of paper PMC12350171
Counter-ions that a name gives are not always drawn. Unmarked numbers belong to inactive results.

Tests used:
Details in all cases: 20 µM
[1] = tested on: Salmonella enterica typhimurium; test: growth AUC normalised to DMSO control (fraction of control); higher = less growth inhibition, active = hit call of the paper
Method in brief: (§1)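 Pathogens were passaged twice under anaerobic conditions, then inoculated into pre-reduced mGAM plates at a starting OD578 of 0.01, with compound at 20 μM and 1% DMSO, and sealed with breathable membranes. For Haemophilus parainfluenzae, the medium was supplemented with hemin and NAD. OD578 was read every hour for 24 h in three biological replicates. Growth-curve AUC was calculated by the trapezoidal rule up to the exponential-to-stationary transition and normalised to DMSO controls on the same plate.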

[2] = tested on: Shigella flexneri; test: as above
Method in brief: as §1

[3] = tested on: Vibrio cholerae; test: as above
Method in brief: as §1

[4] = tested on: Yersinia pseudotuberculosis; test: as above
Method in brief: as §1

[5] = tested on: P. vulgatus RND KO; test: growth AUC normalised to DMSO control (median) (fraction of control); higher = less growth inhibition, active = hit call of the paper
Method in brief: (§2)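 In 96-well plates of mGAM seeded at OD578 0.01, strains that had been passaged twice overnight without oxygen were exposed to approved-drug library compounds at 20 μM with 1% DMSO. Hourly OD578 readings were taken for 24 h in an anaerobic incubator. The trapezoidal-rule area under the curve, with curves truncated at entry into stationary phase, was expressed relative to same-plate vehicle wells as the median of three biological replicates.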

[6] = tested on: P. vulgatus WT; test: as above
Method in brief: as §2

[7] = tested on: S. enterica typhimurium WT; test: as above
Method in brief: as §2

[8] = tested on: S. enterica typhimurium tolC KO; test: as above
Method in brief: as §2
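Throughout, for growth AUC normalised to DMSO control (median): active when median AUC fell below 0.1.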

| SMILES | growth AUC normalised to DMSO control [1] | growth AUC normalised to DMSO control [2] | growth AUC normalised to DMSO control [3] | growth AUC normalised to DMSO control [4] | growth AUC normalised to DMSO control [5] | growth AUC normalised to DMSO control [6] | growth AUC normalised to DMSO control [7] | growth AUC normalised to DMSO control [8] |
| --- | --- | --- | --- | --- | --- | --- | --- | --- |
| CC(=O)N1CCN(c2ccc(OCC3COC(Cn4ccnc4)(c4ccc(Cl)cc4Cl)O3)cc2)CC1 (centres undefined) [Ketoconazole] | 1.01 | 0.998 | 0.988 | 0.984 | 0.955 | 0.972 | 0.998 | 0.884 |
| COc1cc(N)c(Cl)cc1C(=O)NC1CCN(Cc2ccccc2)CC1 [Clebopride maleate] | 0.996 | 0.998 | 0.995 | 1 | 0.987 | 0.999 | 0.998 | 1 |
| Oc1c(Cl)cc(Cl)c2cccnc12 [Chloroxine] | 0.922 (active) | 0.884 (active) | 0.0387 (active) | 0.652 (active) | 0.32 | 0.0729 (active) | 0.969 | 0.568 |
| Cc1c(NC(C)C)c(=O)n(-c2ccccc2)n1C [Isopyrin hydrochloride] | 1.02 | 1.01 | 1.02 | 0.982 | 1.02 | 1.06 | 1 | 1.01 |
| OCCN1CCN(CCCN2c3ccccc3C=Cc3ccccc32)CC1 [Opipramol dihydrochloride] | 0.981 | 0.962 | 0.961 | 0.996 | 1.01 | 1.01 | 1 | 0.968 |
| CN1C(=O)OC(C)(C)C1=O [Trimethadione] | 0.996 | 0.943 | 0.982 | 0.992 | 0.971 | 0.977 | 0.999 | 1 |
| CC(CCc1ccccc1)NCC(O)c1ccc(O)c(C(N)=O)c1 (centres undefined) [Labetalol hydrochloride] | 0.969 | 0.945 | 0.972 | 0.988 | 1 | 0.988 | 0.99 | 0.986 |
| CCC[C@H](N[C@@H](C)C(=O)N1[C@H](C(=O)O)C[C@@H]2CCCC[C@@H]21)C(=O)OCC [Perindopril] | 1.02 | 1.02 | 0.963 | 1.04 | 1.03 | 1.04 | 1.01 | 1 |
| COC(=O)Nc1nc2cc(Sc3ccccc3)ccc2[nH]1 [Fenbendazole] | 0.996 | 1.01 | 0.995 | 1.01 | 1.01 | 1.01 | 1.01 | 0.987 |
| COc1ccccc1N1CCN(CC(O)COc2cccc3ccccc23)CC1 (centres undefined) [Naftopidil dihydrochloride] | 1.01 | 1 | 0.894 | 0.991 | 0.933 | 0.971 | 1.01 | 0.914 |
| Cc1ccc(S(=O)(=O)NC(=O)NN2CC3CCCC3C2)cc1 (centres undefined) [Gliclazide] | 1.02 | 1.04 | 1.02 | 0.987 | 0.999 | 1.02 | 1 | 1.01 |
| Nc1ccccc1S(N)(=O)=O [o-Sulfanilamide] | 0.993 | 0.971 | 0.988 | 0.99 | 1.01 | 1.01 | 1.01 | 1 |
| C[C@]12CC[C@H]3C(=CCc4cc(O)ccc43)[C@@H]1CCC2=O [Equilin] | 1.01 | 0.993 | 0.99 | 1.01 | 0.993 | 0.991 | 1 | 0.95 |
| CO[C@H]1C[C@H](O[C@H]2[C@H](C)[C@@H](O[C@@H]3O[C@H](C)C[C@H](N(C)C)[C@H]3OC(C)=O)[C@@H](C)C[C@@]3(CO3)C(=O)[C@H](C)[C@@H](OC(C)=O)[C@@H](C)[C@@H](C)OC(=O)[C@@H]2C)O[C@@H](C)[C@@H]1OC(C)=O [Troleandomycin] | 0.998 | 1.01 | 0.882 | 0.999 | 0.0116 (active) | 0.00916 (active) | 0.988 | 0.207 |
| CC1=C(C(=O)O)N2C(=O)[C@@H](NC(=O)[C@H](N)c3ccc(O)cc3)[C@H]2SC1 [Cefadroxil] | 0.979 | 0.937 | 0.967 | 0.997 | 1.01 | 1 | 0.996 | 0.982 |
| NC(=O)N1c2ccccc2C=Cc2ccccc21 [Carbamazepine] | 0.997 | 0.996 | 0.999 | 1 | 1 | 1.04 | 0.998 | 0.999 |
| NS(=O)(=O)c1cc(C(=O)O)c(NCc2ccco2)cc1Cl [Furosemide] | 0.996 | 1.01 | 1.01 | 1.01 | 1.05 | 1.06 | 1.02 | 1.02 |

| SMILES | growth AUC normalised to DMSO control [1] | growth AUC normalised to DMSO control [2] | growth AUC normalised to DMSO control [3] | growth AUC normalised to DMSO control [4] | growth AUC normalised to DMSO control [5] | growth AUC normalised to DMSO control [6] | growth AUC normalised to DMSO control [7] | growth AUC normalised to DMSO control [8] |
| --- | --- | --- | --- | --- | --- | --- | --- | --- |
| N=C(N)NC(=O)c1nc(Cl)c(N)nc1N [Amiloride hydrochloride dihydrate] | 1.01 | 1.01 | 1.04 | 1.02 | 1.03 | 1.04 | 0.982 | 0.996 |
| CCCCN(CCCC)CCCOC(=O)c1ccc(N)cc1 [Butacaine] | 0.988 | 1.01 | 0.981 | 1 | 1.05 | 1.04 | 1.01 | 1 |
| CCCCCCCN(CC)CCCC(O)c1ccc(NS(C)(=O)=O)cc1 (centres undefined) [Ibutilide fumarate] | 0.991 | 0.961 | 0.964 | 0.989 | 1.01 | 0.991 | 0.996 | 1.01 |
| CN(C)CCC(c1ccccc1)c1ccccn1 (centres undefined) [Pheniramine maleate] | 0.996 | 1.04 | 0.997 | 1.01 | 1.01 | 1.02 | 0.999 | 1.01 |
| Cc1ccccc1N1C(=O)c2cc(S(N)(=O)=O)c(Cl)cc2NC1C (centres undefined) [Metolazone] | 0.994 | 0.984 | 0.996 | 0.991 | 0.99 | 1 | 1.02 | 0.997 |
| C=C1c2cccc(O)c2C(O)=C2C(=O)[C@]3(O)C(O)=C(C(N)=O)C(=O)[C@@H](N(C)C)[C@@H]3[C@@H](O)[C@H]12 [Methacycline hydrochloride] | 0.00318 (active) | 0.0126 (active) | 0.0374 (active) | 0.0389 (active) | 0.0122 (active) | 0.00531 (active) | 0.000703 (active) | 0.00224 (active) |
| Clc1cccc(Cl)c1NC1=NCCN1 [Clonidine hydrochloride] | 1.01 | 1.02 | 1.03 | 1.01 | 0.998 | 1.04 | 0.996 | 1.01 |
| CC(COc1ccccc1)NC(C)C(O)c1ccc(O)cc1 (centres undefined) [Isoxsuprine hydrochloride] | 0.979 | 0.989 | 1 | 0.989 | 1.02 | 1.01 | 0.998 | 1 |
| Cc1ncc([N+](=O)[O-])n1CC(O)CCl (centres undefined) [Ornidazole] | 0.995 | 0.987 | 1.01 | 0.964 | 0.0124 (active) | 0.00943 (active) | 0.99 | 0.99 |
| C/C=C(/C(=C/C)c1ccc(O)cc1)c1ccc(O)cc1 [Dienestrol] | 1 | 1.04 | 0.969 | 1.02 | 0.015 (active) | 0.264 | 1 | 0.857 |
| CC(CN1c2ccccc2Sc2ccccc21)N(C)C (centres undefined) [Promethazine hydrochloride] | 0.983 | 1.03 | 0.961 | 0.957 | 0.718 | 0.682 | 1 | 0.98 |
| CCc1c2c(nc3ccc(OC(=O)N4CCC(N5CCCCC5)CC4)cc13)-c1cc3c(c(=O)n1C2)COC(=O)[C@]3(O)CC [Irinotecan hydrochloride trihydrate] | 0.999 | 1.01 | 1.01 | 0.998 | 1 | 1.1 | 1 | 0.986 |
| CCOc1ccc(Cc2nccc3cc(OCC)c(OCC)cc23)cc1OCC [Ethaverine hydrochloride] | 1.01 | 1.04 | 1 | 1.01 | 1 | 0.998 | 1 | 0.969 |
| CCc1cccc2c3c([nH]c12)C(CC)(CC(=O)O)OCC3 (centres undefined) [Etodolac] | 1.01 | 1.06 | 1.06 | 1.02 | 0.99 | 1.01 | 1.02 | 1.02 |
| CCOC(=O)C1=C(C)NC(C)=C(C(=O)OCC)C1c1ccccc1/C=C/C(=O)OC(C)(C)C [Lacidipine] | 1.01 | 1 | 1.02 | 1.02 | 1.07 | 1.06 | 1 | 1 |
| CC(=O)CC(c1ccc([N+](=O)[O-])cc1)c1c(O)c2ccccc2oc1=O (centres undefined) [Acenocoumarol] | 0.985 | 1.01 | 0.938 | 0.991 | 1.07 | 1.06 | 0.999 | 0.999 |
